The values that follow come from PubChem BioAssay (Tox21).

Assay [1] in a line: qHTS RealTime-Glo MT Cell Viability Assay in HEK293 cells - 40 hour (AID 1224874). Further: nearly all actives have a fitted effect of over 50% in size. Further: potency means the concentration at half of the fitted maximal effect. The settings on record: RealTime-Glo luminescence; max response: stronger effect = lower value. The gist of the method: (§1)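 Kinetic, non-lysing viability readout. Seed HEK293 (600/well) with reagent, incubate 5 h at 37 C/5% CO2, pin 23 nL compound in DMSO, incubate at 37 C, read luminescence at 0, 8, 16, 24, 32, 40 h.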

Assay [2] can be described thus: A CellTox Green Cytotoxicity Assay to monitor cytotoxicity in HEK293 cells - 24 hour (AID 1224875). Further: series mostly up to about 77 µM; nearly all actives have a fitted effect of over 45% in size. In outline:
(§2)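 Real-time, in one plate: 600 HEK293 cells/well with dead-cell DNA dye, pinned compound after 5 h, 37 C incubation over 40 h; viable cells give no appreciable fluorescence.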

Assay [3] in a line: A CellTox Green Cytotoxicity Assay to monitor cytotoxicity in HepG2 cells - 16 hour (AID 1224876). Further: nearly all actives have a fitted effect of over 45% in size. The gist of the method: (§3)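 Cytotoxicity was tracked as dead-cell DNA fluorescence in HepG2 cells treated with test compounds at 37 C; each time-point value comes from one kinetic series spanning 0, 8, 16, 24, 32 and 40 h.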
The nature of assay [4]: qHTS RealTime-Glo MT Cell Viability Assay in HepG2 cells - 32 hour (AID 1224877). Further: nearly all actives have a fitted effect of over 55% in size. In outline: (§4)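 Compound treatment began 5 h after plating HepG2 cells (600/well) with NanoLuc luciferase and prosubstrate. Plates stayed at 37 C for 40 h; luminescence was captured at six time points, 0 h through 40 h.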
Assay [5] can be described thus: A CellTox Green Cytotoxicity Assay to monitor cytotoxicity in HepG2 cells - 24 hour (AID 1224878). Further: nearly all actives have a fitted effect of over 45% in size. The gist of the method: as §3
The nature of assay [6]: A CellTox Green Cytotoxicity Assay to monitor cytotoxicity in HepG2 cells - 40 hour (AID 1224879). Further: nearly all actives have a fitted effect of over 40% in size. Further: potency means the concentration at half of the fitted maximal effect. The gist of the method: as §3
A short description of assay [7]: qHTS RealTime-Glo MT Cell Viability Assay in HEK293 cells - 0 hour (AID 1224880). Further: top concentration of the series differs between compounds; nearly all actives have a fitted effect of over 45% in size. In outline: as §1
The nature of assay [8]: A CellTox Green Cytotoxicity Assay to monitor cytotoxicity in HEK293 cells - 32 hour (AID 1224881). Further: nearly all actives have a fitted effect of over 40% in size. In outline: as §2
The nature of assay [9]: A CellTox Green Cytotoxicity Assay to monitor cytotoxicity in HepG2 cells - 0 hour (AID 1224882). Further: nearly all actives have a fitted effect of over 35% in size. In outline: as §3
Assay [10] can be described thus: A CellTox Green Cytotoxicity Assay to monitor cytotoxicity in HepG2 cells - 32 hour (AID 1224883). Further: nearly all actives have a fitted effect of over 50% in size. In outline: as §3
Assay [11] is described as follows: A CellTox Green Cytotoxicity Assay to monitor cytotoxicity in HEK293 cells - 8 hour (AID 1224884). Further: nearly all actives have a fitted effect of over 35% in size. In outline: as §2
Assay [12] can be described thus: qHTS RealTime-Glo MT Cell Viability Assay in HepG2 cells - 16 hour (AID 1224885). Further: nearly all actives have a fitted effect of over 50% in size. In outline: as §4
On the technique in general: qHTS replaces the single test concentration by a dilution series.

The nature of assay [13]: qHTS RealTime-Glo MT Cell Viability Assay in HEK293 cells - 24 hour (AID 1224886). Further: nearly all actives have a fitted effect of over 50% in size. Further: potency means the concentration at half of the fitted maximal effect. In outline:
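Quantitative high-throughput screen of the Tox21 10K library in HEK293: cells and RealTime-Glo reagents plated together, compound added at 5 h, luminescence monitored through 40 h at 37 C.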

A short description of assay [14]: qHTS RealTime-Glo MT Cell Viability Assay in HEK293 cells - 8 hour (AID 1224887). The gist of the method: as §1
Assay [15] can be described thus: qHTS RealTime-Glo MT Cell Viability Assay in HepG2 cells - 0 hour (AID 1224889). Further: nearly all actives have a fitted effect of over 50% in size. The gist of the method:
as §4

The nature of assay [16]: A CellTox Green Cytotoxicity Assay to monitor cytotoxicity in HepG2 cells - 8 hour (AID 1224890). Further: nearly all actives have a fitted effect of over 45% in size. The gist of the method: as §3
Assay [17] in a line: qHTS assay to identify small molecule antagonists of the estrogen receptor alpha (ER-alpha) signaling pathway using the BG1 cell line in the presence of 0.1 nM 17-beta-estradiol - cell viability counter screen (AID 1259241). Further: nearly all actives have a fitted effect of over 40% in size. In outline:
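The cell line endogenously expresses full-length ER-alpha and carries four EREs driving luciferase. Cells are cultured 5 days hormone-free, treated 22 hr with compounds and 0.1 nM estradiol, then viability is read by fluorescence.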

Assay [18] is described as follows: qHTS assay to identify small molecule antagonists of the androgen receptor (AR) signaling pathway using the MDA cell line in the presence of 0.5 nM R1881 - cell viability counter screen (AID 1259242). Further: nearly all actives have a fitted effect of over 45% in size. In outline: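 Cells seeded at 3,000/well and allowed 5 hr at 37C, 0% CO2 before compound transfer and R1881 (0.5 nM final) addition; 16 hr later, live-cell protease fluorescence indicated cytotoxicity.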

The nature of assay [19]: A CellTox Green Cytotoxicity Assay to monitor cytotoxicity in HEK293 cells - 16 hour (AID 1224888). Further: nearly all actives have a fitted effect of over 35% in size. The gist of the method:
as §2

Several values for one entry are separate records, joined by “and”; a condition that tells them apart may be missing. Equal values may be shown once. Records with an inconclusive call do not appear. A structure can be active in one record and inactive in another. Activity calls are given as the source filed them. The call rests on the fitted dose curve; in most records, active means well fitted curve in the direction sought with a large enough effect in the repeat runs; inconclusive means weak or mixed curves; inactive means no such curve, though single readings can be large; an effect the other way counts as inactive or inconclusive.
On the % scale 0 is the no-effect control and ±100 the full control effect.

As to `COC(=O)c1ccccc1N`, in assay [1], the max response is 1.4% (inactive) and 10.1% (inactive). The Potency entry in assay [2], in assay [3], in assay [5], in assay [6], in assay [8] and in assay [9] was “inactive” in each case. The Potency entry in [10], in assay [11], in assay [13], in assay [16] and in assay [17] was “inactive” in each case. Moreover, the compound was classed as inactive in assay [4], in [7], in assay [12], in assay [14], in assay [15] and in assay [18].

Take `COc1ccc2c3c1O[C@H]1[C@@H](O)C=C[C@H]4[C@@H](C2)N(C)CC[C@@]341`: the Potency was 24.2 µM (active) in assay [1]; 30.4 µM (active) and inactive in [6]; 48.2 µM (active) and inactive in [13]. The max response in assay [1] is 0.391% (inactive). Besides, the Potency result in assay [2], in [3], in assay [5], in [8], in assay [9] and in assay [10] was “inactive” in each case. Also, the Potency entry in assay [11], in assay [19], in assay [16] and in assay [17] was “inactive” each time. For the same compound, the compound was called inactive in [4], in assay [7], in assay [12], in assay [14], in [15] and in [18].

Regarding `Clc1ccc(Cl)cc1`, in [1], the max response is 6.61% (inactive) and 0.839% (inactive). The Potency entry in assay [2], in assay [3], in assay [5], in assay [6], in assay [8] and in [9] was “inactive” throughout. Besides, the Potency result in [10], in assay [11], in assay [13], in [16] and in assay [17] was “inactive” in each case. Besides, the result in assay [4], in assay [7], in [12], in assay [14], in assay [15] and in assay [18] was inactive.

On to `O=[N+]([O-])c1ccc([As](=O)(O)O)cc1`, for which, in assay [1], the max response is 0.69% (inactive) and 11.7% (inactive). The Potency result in assay [2], in [3], in assay [5], in [6], in assay [8] and in [9] was “inactive” throughout. Moreover, the Potency result in assay [10], in assay [11], in [13], in [16] and in [17] was “inactive” each time. In addition, the compound was called inactive in assay [4], in assay [7], in [12], in assay [14], in assay [15] and in [18].

Regarding `CN(C)[C@@H]1C(=O)C(C(N)=O)=C(O)[C@@]2(O)C(=O)C3=C(O)c4c(O)cccc4[C@@](C)(O)[C@H]3C[C@@H]12`, the max response in assay [1] was 8.71% (inactive) and 13.3% (inactive) and -4.27% (inactive). The Potency entry in [2], in assay [3], in assay [5], in assay [6], in assay [8] and in assay [9] was “inactive” throughout. The Potency entry in assay [10], in assay [11], in assay [13], in assay [16] and in [17] was “inactive” in each case. Moreover, the outcome in assay [4], in assay [7], in [12], in assay [14], in assay [15] and in [18] was inactive.

Take `COC(=O)NS(=O)(=O)c1ccc(N)cc1`: the max response in assay [1] was 15.7% (inactive) and 20.4% (inactive). The Potency result in [2], in assay [3], in assay [5], in assay [6], in [8] and in [9] was “inactive” each time. Further, the Potency entry in assay [10], in assay [11], in [13], in assay [19], in [16] and in assay [17] was “inactive” throughout. Besides, the outcome in assay [4], in assay [7], in assay [12], in assay [14], in assay [15] and in assay [18] was inactive.

Turning to `Nc1ccc(Cc2ccc(N)cc2)cc1`, in assay [1], the max response was -10.2% (inactive). The Potency result in [2], in assay [3], in assay [5], in assay [6], in assay [8] and in [9] was “inactive” each time. The Potency entry in assay [10], in assay [11], in [13], in [16] and in assay [17] was “inactive” throughout. In addition, the compound was classed as inactive in [4], in [7], in [12], in [14], in [15] and in assay [18].

For the compound `CC(C)=C[C@@H]1[C@@H](C(=O)OCc2coc(Cc3ccccc3)c2)C1(C)C`, in assay [1], the max response is -1.11% (inactive) and 8.33% (inactive). Moreover, the Potency entry in assay [2], in [3], in [5], in assay [6], in [8] and in [9] was “inactive” throughout. Moreover, the Potency result in assay [10], in assay [11], in [13], in assay [19], in [16] and in assay [17] was “inactive” in each case. In addition, the compound was classed as inactive in assay [4], in [7], in [12], in [14], in [15] and in assay [18].

In the case of `C1CC2OC2CC1C1CO1` (centres undefined), in [1], the max response was 9.84% (inactive). In addition, the Potency entry in assay [2], in [3], in assay [5], in assay [6], in assay [8] and in assay [9] was “inactive” each time. For the same compound, the Potency result in assay [10], in [11], in assay [13], in assay [16] and in assay [17] was “inactive” each time. In addition, the outcome in assay [4], in assay [7], in assay [12], in [14], in [15] and in assay [18] was inactive.

Regarding `CN(C)N=O`, the max response in assay [1] is 7.51% (inactive) and -1.45% (inactive). In addition, the Potency entry in [2], in assay [3], in assay [5], in assay [6], in assay [8] and in assay [9] was “inactive” in each case. For the same compound, the Potency entry in assay [10], in assay [11], in assay [13], in [19], in assay [16] and in assay [17] was “inactive” in each case. Besides, the result in [4], in assay [7], in assay [12], in assay [14], in assay [15] and in assay [18] was inactive.

For the compound `CN1C(=O)CN=C(c2ccccc2)c2cc(Cl)ccc21`, the max response in assay [1] was -22% (inactive). The Potency entry in assay [2], in assay [3], in assay [5], in [6], in assay [8] and in assay [9] was “inactive” each time. Moreover, the Potency result in assay [10], in assay [11], in assay [13], in [16] and in assay [17] was “inactive” throughout. In addition, the compound was classed as inactive in [4], in [7], in assay [12], in [14], in [15] and in [18].

Turning to `COC(=O)c1ccccc1C(=O)OC`, the max response in assay [1] was -6.01% (inactive) and 4.81% (inactive). For the same compound, the Potency entry in assay [2], in assay [3], in assay [5], in [6], in assay [8] and in assay [9] was “inactive” throughout. Besides, the Potency entry in [10], in assay [11], in assay [13], in [19], in assay [16] and in assay [17] was “inactive” throughout. Moreover, the compound was called inactive in [4], in assay [7], in assay [12], in [14], in assay [15] and in assay [18].

For the compound `Nc1c(Cl)c(Cl)nc(C(=O)O)c1Cl`, the max response in assay [1] is 19.5% (inactive) and -5.11% (inactive) and 22.8% (inactive). The Potency entry in assay [2], in [3], in assay [5], in [6], in assay [8] and in assay [9] was “inactive” throughout. Also, the Potency entry in [10], in [11], in assay [13], in assay [19], in assay [16] and in [17] was “inactive” each time. The compound was called inactive in assay [4], in assay [7], in [12], in assay [14], in assay [15] and in assay [18].

Take `ClCCBr`: in assay [1], the max response is -0.15% (inactive) and 0.955% (inactive). Further, the Potency entry in [2], in assay [3], in assay [5], in [6], in [8] and in assay [9] was “inactive” in each case. For the same compound, the Potency result in [10], in assay [11], in assay [13], in assay [16] and in assay [17] was “inactive” throughout. In addition, the outcome in [4], in assay [7], in [12], in assay [14], in assay [15] and in assay [18] was inactive.
